Results taken from PubChem BioAssay AID1159580 (chemical genetic matrix, 2015).
The campaign covered roughly 5,500 compounds. About 2,000 (36%) were called active. Roughly 18% stayed inconclusive and do not appear here. Rule as the data show it: active = normalized growth mostly below about 0.91 (no sharp cut-off); inconclusive = no clear call, values can overlap the other calls; inactive = mostly above about 0.92. Some of the results follow.

Experiment: chemical genetic growth profiling, strain panel (AID 1159580);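 also: tested at 20 µM; growth read once vehicle control cultures reached saturation at 30 °C; 1 = growth at the plate median or of vehicle wells; lower values mean less growth of the strain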
Settings: growth OD

Measured: normalized growth

Oc1c(Br)cc(Br)c2cccnc12
active: S. cerevisiae deletion strains, locus YJR075W, strain HOC1, stronger effect = lower value 0.0682 | S. cerevisiae deletion strains, locus YKL009W, strain mrt4, stronger effect = lower value 0.0898 | S. cerevisiae deletion strains, locus YKL068W, stronger effect = lower value 0.0659 | S. cerevisiae deletion strains, locus YKL085W, strain MDH1 (second series), stronger effect = lower value 0.0622 | S. cerevisiae deletion strains, locus YKL085W, strain MDH1, stronger effect = lower value 0.0622 | S. cerevisiae deletion strains, locus YKL160W, strain elf1, stronger effect = lower value 0.0686 | S. cerevisiae deletion strains, locus YKL190W, strain CNB1, stronger effect = lower value 0.049 | S. cerevisiae deletion strains, locus YKR001C, strain vps1, stronger effect = lower value 0.0714 | S. cerevisiae deletion strains, locus YKR026C, strain gcn3, stronger effect = lower value 0.0599 | S. cerevisiae deletion strains, locus YKR091W, strain srl3, stronger effect = lower value 0.0574 | S. cerevisiae deletion strains, locus YLL001W, strain dnm1, stronger effect = lower value 0.0635 | S. cerevisiae deletion strains, locus YLL026W, stronger effect = lower value 0.065 | S. cerevisiae deletion strains, locus YLL041C, strain sdh2, stronger effect = lower value 0.0602 | S. cerevisiae deletion strains, locus YLR027C, strain aat2, stronger effect = lower value 0.0544 | S. cerevisiae deletion strains, locus YLR039C, strain RIC1, stronger effect = lower value 0.0808 | S. cerevisiae deletion strains, locus YLR058C, strain SHM2, stronger effect = lower value 0.0497 | S. cerevisiae deletion strains, locus YLR102C, strain apc9, stronger effect = lower value 0.0675 | S. cerevisiae deletion strains, locus YLR113W, strain HOG1, stronger effect = lower value 0.164 | S. cerevisiae deletion strains, locus YLR221C, strain rsa3, stronger effect = lower value 0.061 | S. cerevisiae deletion strains, locus YLR258W, strain gsy2, stronger effect = lower value 0.0604 | S. cerevisiae deletion strains, locus YLR262C, strain YPT6 (second series), stronger effect = lower value 0.0797 | S. cerevisiae deletion strains, locus YLR262C, strain YPT6, stronger effect = lower value 0.106 | S. cerevisiae deletion strains, locus YLR268W, strain sec22, stronger effect = lower value 0.0737 | S. cerevisiae deletion strains, locus YLR320W, strain mms22, stronger effect = lower value 0.0804 | S. cerevisiae deletion strains, locus YLR330W, strain CHS5, stronger effect = lower value 0.0542 | S. cerevisiae deletion strains, locus YLR342W, strain FKS1 (second series), stronger effect = lower value 0.0742 | S. cerevisiae deletion strains, locus YLR342W, strain FKS1, stronger effect = lower value 0.0656 | S. cerevisiae deletion strains, locus YLR357W, strain rsc2, stronger effect = lower value 0.121 | S. cerevisiae deletion strains, locus YLR370C, strain arc18, stronger effect = lower value 0.0663 | S. cerevisiae deletion strains, locus YLR371W, strain rom2, stronger effect = lower value 0.0714 | S. cerevisiae deletion strains, locus YLR384C, strain iki3, stronger effect = lower value 0.0612 | S. cerevisiae deletion strains, locus YLR418C, strain cdc73, stronger effect = lower value 0.11 | S. cerevisiae deletion strains, locus YML016C, strain PPZ1, stronger effect = lower value 0.0489 | S. cerevisiae deletion strains, locus YML032C, strain rad52, stronger effect = lower value 0.0748 | S. cerevisiae deletion strains, locus YML120C, strain ndi1, stronger effect = lower value 0.0584 | S. cerevisiae deletion strains, locus YML124C, strain tub3, stronger effect = lower value 0.067 | S. cerevisiae deletion strains, locus YMR058W, strain fet3, stronger effect = lower value 0.0605 | S. cerevisiae deletion strains, locus YMR078C, strain ctf18, stronger effect = lower value 0.0799 | S. cerevisiae deletion strains, locus YMR125W, strain sto1, stronger effect = lower value 0.0777 | S. cerevisiae deletion strains, locus YMR129W, stronger effect = lower value 0.0576 | S. cerevisiae deletion strains, locus YMR205C, strain PFK2, stronger effect = lower value 0.0851 | S. cerevisiae deletion strains, locus YMR223W, strain ubp8, stronger effect = lower value 0.0723 | S. cerevisiae deletion strains, locus YMR231W, strain pep5, stronger effect = lower value 0.0707 | S. cerevisiae deletion strains, locus YMR263W, strain SAP30, stronger effect = lower value 0.0608 | S. cerevisiae deletion strains, locus YMR307W, strain GAS1, stronger effect = lower value 0.111 | S. cerevisiae deletion strains, locus YNL067W, strain RPL9B, stronger effect = lower value 0.0529 | S. cerevisiae deletion strains, locus YNL071W, strain lat1, stronger effect = lower value 0.061 | S. cerevisiae deletion strains, locus YNL128W, strain TEP1, stronger effect = lower value 0.0661 | S. cerevisiae deletion strains, locus YNL153C, strain GIM3, stronger effect = lower value 0.0523 | S. cerevisiae deletion strains, locus YNL183C, strain NPR1, stronger effect = lower value -0.0047 | S. cerevisiae deletion strains, locus YNL209W, strain ssb2, stronger effect = lower value 0.0598 | S. cerevisiae deletion strains, locus YNL233W, strain BNI4, stronger effect = lower value 0.0553 | S. cerevisiae deletion strains, locus YNL248C, strain rpa49, stronger effect = lower value 0.0858 | S. cerevisiae deletion strains, locus YNL250W, strain rad50, stronger effect = lower value 0.0799 | S. cerevisiae deletion strains, locus YNL271C, strain bni1, stronger effect = lower value 0.075 | S. cerevisiae deletion strains, locus YNL298W, strain CLA4, stronger effect = lower value 0.0729 | S. cerevisiae deletion strains, locus YNL307C, strain MCK1, stronger effect = lower value 0.078 | S. cerevisiae deletion strains, locus YNL322C, strain KRE1 (second series), stronger effect = lower value 0.0637 | S. cerevisiae deletion strains, locus YNL322C, strain KRE1, stronger effect = lower value 0.0493 | S. cerevisiae deletion strains, locus YNR049C, strain mso1, stronger effect = lower value 0.0578 | S. cerevisiae deletion strains, locus YNR052C, strain pop2, stronger effect = lower value 0.0694 | S. cerevisiae deletion strains, locus YOL006C, strain TOP1, stronger effect = lower value 0.108 | S. cerevisiae deletion strains, locus YOL012C, strain htz1 0.189 | S. cerevisiae deletion strains, locus YOL147C, strain pex11, stronger effect = lower value 0.0679 | S. cerevisiae deletion strains, locus YOR001W, strain rrp6, stronger effect = lower value 0.0757 | S. cerevisiae deletion strains, locus YOR061W, strain CKA2, stronger effect = lower value 0.048 | S. cerevisiae deletion strains, locus YOR069W, strain VPS5, stronger effect = lower value 0.0497 | S. cerevisiae deletion strains, locus YOR070C, strain gyp1, stronger effect = lower value 0.59 | S. cerevisiae deletion strains, locus YOR080W, strain dia2, stronger effect = lower value 0.0706 | S. cerevisiae deletion strains, locus YOR083W, strain WHI5, stronger effect = lower value 0.0621 | S. cerevisiae deletion strains, locus YOR106W, strain vam3, stronger effect = lower value 0.0686 | S. cerevisiae deletion strains, locus YOR136W, strain idh2, stronger effect = lower value 0.0816 | S. cerevisiae deletion strains, locus YOR144C, strain elg1, stronger effect = lower value 0.0654 | S. cerevisiae deletion strains, locus YOR184W, strain ser1, stronger effect = lower value 0.0794 | S. cerevisiae deletion strains, locus YOR231W, strain MKK1, stronger effect = lower value 0.109 | S. cerevisiae deletion strains, locus YOR265W, strain rbl2, stronger effect = lower value 0.0573 | S. cerevisiae deletion strains, locus YOR270C, strain vph1, stronger effect = lower value 0.102 | S. cerevisiae deletion strains, locus YOR290C, strain snf2, stronger effect = lower value 0.0632 | S. cerevisiae deletion strains, locus YOR316C, strain cot1, stronger effect = lower value 0.0675 | S. cerevisiae deletion strains, locus YPL051W, strain arl3, stronger effect = lower value 0.0637 | S. cerevisiae deletion strains, locus YPL055C, strain LGE1, stronger effect = lower value 0.0663 | S. cerevisiae deletion strains, locus YPL078C, strain atp4, stronger effect = lower value 0.0651 | S. cerevisiae deletion strains, locus YPL106C, strain sse1, stronger effect = lower value 0.115 | S. cerevisiae deletion strains, locus YPL240C, strain hsp82, stronger effect = lower value 0.0569 | S. cerevisiae deletion strains, locus YPL241C, strain CIN2, stronger effect = lower value 0.0508 | S. cerevisiae deletion strains, locus YPL256C, strain CLN2, stronger effect = lower value 0.126 | S. cerevisiae deletion strains, locus YPR119W, strain clb2, stronger effect = lower value 0.0704 | S. cerevisiae deletion strains, locus YPR141C, strain kar3, stronger effect = lower value 0.0795 | S. cerevisiae deletion strains, locus YPR163C, strain tif3, stronger effect = lower value 0.0768 | S. cerevisiae deletion strains, locus YPR167C, strain met16, stronger effect = lower value 0.0675 | S. cerevisiae deletion strains, strain wtn01, stronger effect = lower value 0.076 | S. cerevisiae strains, strain wild type, stronger effect = lower value 0.0486
